Assay [1] is described as follows: yeast TOR pathway RPL19A-GFP modulators, primary screen, cell-based, S. cerevisiae, multiplex flow cytometry (AID 1862; in the data active = percent of DMSO control GFP below about 86%;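 note: lower values mimic rapamycin by blocking the RPL19A rise seen in DMSO cells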). The note with it: S. cerevisiae RPL19A-GFP strain, flow cytometry fluorescence, 3 h; at 10 µM; stronger effect = lower value. On the technique in general: Flow cytometry measures light scatter and fluorescence of single cells or particles in a stream.
The nature of assay [2]: modulators of MEP2-GFP levels in yeast, primary screen, S. cerevisiae, multiplex flow cytometry (AID 1867;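 active = GFP response, as percent of the DMSO control, above the screen-wide mean plus 3 SD, about 139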;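 note: median GFP channel fluorescence of barcode-gated MEP2-GFP cells measured by flow cytometry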). The note with it: S. cerevisiae MEP2-GFP strain, 3 h, at 10 µM, stronger effect = higher value, 100% means same as DMSO wells.
Assay [3] is described as follows: modulators of CIT2-GFP expression in yeast, primary screen, S. cerevisiae, GFP fusion, multiplex flow cytometry (AID 1870;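 active = percent response above a set limit, the screen-wide mean plus 3 SD, cut at about 130% in these data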;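 note: barcoded CIT2-GFP strain pooled with four other GFP strains with rapamycin as positive control; median GFP fluorescence per well over plate mean of DMSO wells so 100% = DMSO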). To be noted: 3 h, at 10 µM, stronger effect = higher value.
A short description of assay [4]: modulators of LAP4-GFP expression in yeast, primary screen, S. cerevisiae, multiplex flow cytometry (AID 1873;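 active = GFP signal, as percent of the solvent control, above the screen mean plus 3 SD, about 149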). To be noted: 3 h, at 10 µM, stronger effect = higher value.
Assay [5] in a line: modulators of AGP1-GFP expression in yeast TOR pathway, primary screen, cell-based, multiplex flow cytometry, S. cerevisiae (AID 1887;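 active = GFP signal above the screen-wide mean plus 3 SD, that is over about 124.5% of the solvent control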;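 note: AGP1-GFP fusion strain of S. cerevisiae within a five-strain barcoded multiplex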). The note with it: 3 h, at 10 µM, stronger effect = higher value.
Assay [6] is described as follows: inhibitors of CD8+ T cell-vesicle binding, pilot screen, LFA-1/ICAM-1 modulator project, MLPCN validation set, flow cytometry (AID 2523;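 active = response below a set limit, under 55% cells CD8-positive and vesicle-bound, and CD8 cells' 90th-percentile brightness under 279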;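 for vesicle binding response: mean PE anti-B7-1 fluorescence of CD8+ cells relative to row control; 100% = QL9-loaded vesicles with DMSO vehicle in the same plate row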). The note with it: 2C mouse CD8+ T cells, at 7 µM, stronger effect = lower value; double positive events: measured here: CD8+/vesicle+ event percentage.
The target of assay [7] is Integrin beta-1 (Homo sapiens) + Integrin alpha-4 (Homo sapiens) (UniProt P13612+P05556). Description: inhibition of HUTS-21 binding to VLA-4, pilot screen, VLA-4 allosteric modulator project, U937 cells, HUTS-21 mAb, flow cytometry, validation set (AID 2674;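 active = inhibition above 50%, about 3 SD of the validation set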;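 note: antibody binding induced by the VLA-4 ligand LDV present at three times its Kd; 0% = LDV ligand with antibody and no compound and 100% = antibody without LDV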). The note with it: HUTS-21 LIBS mAb binding, at 6.7 µM, stronger effect = higher value, binding induced by LDV ligand.
The nature of assay [8]: superoxide lowering in aged yeast cells, pilot screen, validation compound set (AID 2706;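 active = superoxide response below 65% of plate, a cut near 3 SD across the whole screen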;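 note: yeast exposed to compound for one week at 30 degrees C before staining; 100% = mean of all compound wells on the same plate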). To be noted: S. cerevisiae aging, superoxide DHE fluorescence; at 10 µM; stronger effect = lower value.
Assay [9] addresses Beta-adrenergic receptor kinase 1 (Homo sapiens) (UniProt P25098). The assay is described as follows: GRK2 binders displacing RNA aptamer, biochemical, validation, human GRK2, bead flow cytometry (AID 488806;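 active = aptamer binding inhibition above 30%, about 3 SD of noise from non-fluorescent compounds; inactive = inhibition at or below 30%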). To be noted: bead-bound GRK2, FAM-aptamer displacement, at 10 µM, stronger effect = higher value.
Assay [10] has as its target Beta-2 adrenergic receptor (Homo sapiens) (UniProt P07550). The assay is described as follows: beta2AR agonists driving receptor internalization, pilot screen, cell-based, FAP fluorogen, flow cytometry, validation set (AID 504459;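 active = percent response above 42, roughly 3 SD of non-fluorescent test compounds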;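 note: agonist-driven loss of surface beta2AR via internalization measured by FAP dye flow cytometry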). The note with it: Am2.2-beta2AR cells, FAP surface receptor flow cytometry; at 10 µM; stronger effect = higher value.
The target of assay [11] is AP-2 complex subunit beta (Homo sapiens) (UniProt P63010). The assay is described as follows: inhibitors of arrestin peptide binding to AP2, pilot screen, biochemical, validation set, GST-AP2 beads, flow cytometry (AID 504541;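 active = inhibition above 54%, about 3 SD of non-fluorescent compounds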;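 note: AP2 carries R879A mutation and is captured from E. coli lysate; bead-bound FITC arrestin peptide fluorescence measuring arrestin peptide binding to AP2; 0% = DMSO wells and 100% = excess unlabeled arrestin peptide control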). To be noted: FITC arrestin peptide, at 10 µM, stronger effect = higher value, AP2 beta2 appendage fragment, R879A mutant.
A short description of assay [12]: yeast V-ATPase proton transport modulators, S. cerevisiae, pHLuorin, HTS validation (AID 504600; in the data active = response above about 15%;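 note: plate controls were DMSO for no effect and reference compound for full effect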). The note with it: S. cerevisiae pHLuorin cytosolic pH, at 10 µM, stronger effect = higher value.
Assay [13] relates to anti-desmoglein-3 scFv antibody binding to human DSG3. The assay is described as follows: inhibitors of anti-DSG3 scFv binding to DSG3, pilot screen, biochemical, validation compound set, bead-based, flow cytometry (AID 588368;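 active = binding below the plate cutoff, the plate median minus 3 SD, with a reading above zero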;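 note: signal is the median channel fluorescence of bead-bound GFP antibody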). To be noted: Protein G beads, DSG3-Fc, scFv-GFP binding, at 10 µM, stronger effect = lower value.
Assay [14] can be described thus: inhibitors of fungal efflux pumps CDR1, CDR2, MDR1, pilot screen, validation compound set, multiplex, phenotypic (AID 588506).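 Note: Nile Red retained in cells so higher fluorescence means more efflux inhibition; 0 = negative control wells and 1 = enniatin B 25 µM full block.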 The note with it: S. cerevisiae pump-expressing triplex, Nile Red efflux flow cytometry; at 10 µM; stronger effect = higher value; the pumps come from Candida albicans.
The target of assay [15] is ATP-binding cassette sub-family B member 6 (Homo sapiens) (UniProt Q9NP58). Description: ABCB6 transporter inhibitors, pilot screen, K562-ABCB6 cells, flow cytometry, validation set (AID 588550;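 active = inhibition above the screen-wide mean plus 3 SD, about 51%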;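 note: 0% = DMSO wells and 100% = benzethonium chloride 70 µM positive control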). The note with it: K562-ABCB6 porphyrin accumulation, 1 h, at 10 µM, stronger effect = higher value.
The nature of assay [16]: promoters of myeloid differentiation in arrested cells, primary screen, cell-based, GFP/MAC1 double positive, flow cytometry, validation set (AID 588685;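 active = differentiation response of at least 50%, scaled between solvent and reference control, from cells with both markers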;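 note: compound exposure lasts four days before antibody staining and flow analysis; 0% = DMSO wells and 100% = 5 µM fulvestrant positive control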). To be noted: ER-HoxA9 marrow cells, stronger effect = higher value, normalized: vehicle 0, fulvestrant 100.

Five molecules from PubChem BioAssay can be followed below.

Inconclusive results are not listed. Active and inactive are the calls of the source.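 Rule for the calls, unless noted: active = efflux inhibition above 0.42, the validation set average plus 4 SD; inconclusive = no clear call, values can overlap the other calls; inactive = the rest.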

The inhibition is the drop in the measured response relative to a control, in per cent.

Sequence of Integrin beta-1 (Homo sapiens) + Integrin alpha-4 (Homo sapiens) (P05556 whole entry, looked up): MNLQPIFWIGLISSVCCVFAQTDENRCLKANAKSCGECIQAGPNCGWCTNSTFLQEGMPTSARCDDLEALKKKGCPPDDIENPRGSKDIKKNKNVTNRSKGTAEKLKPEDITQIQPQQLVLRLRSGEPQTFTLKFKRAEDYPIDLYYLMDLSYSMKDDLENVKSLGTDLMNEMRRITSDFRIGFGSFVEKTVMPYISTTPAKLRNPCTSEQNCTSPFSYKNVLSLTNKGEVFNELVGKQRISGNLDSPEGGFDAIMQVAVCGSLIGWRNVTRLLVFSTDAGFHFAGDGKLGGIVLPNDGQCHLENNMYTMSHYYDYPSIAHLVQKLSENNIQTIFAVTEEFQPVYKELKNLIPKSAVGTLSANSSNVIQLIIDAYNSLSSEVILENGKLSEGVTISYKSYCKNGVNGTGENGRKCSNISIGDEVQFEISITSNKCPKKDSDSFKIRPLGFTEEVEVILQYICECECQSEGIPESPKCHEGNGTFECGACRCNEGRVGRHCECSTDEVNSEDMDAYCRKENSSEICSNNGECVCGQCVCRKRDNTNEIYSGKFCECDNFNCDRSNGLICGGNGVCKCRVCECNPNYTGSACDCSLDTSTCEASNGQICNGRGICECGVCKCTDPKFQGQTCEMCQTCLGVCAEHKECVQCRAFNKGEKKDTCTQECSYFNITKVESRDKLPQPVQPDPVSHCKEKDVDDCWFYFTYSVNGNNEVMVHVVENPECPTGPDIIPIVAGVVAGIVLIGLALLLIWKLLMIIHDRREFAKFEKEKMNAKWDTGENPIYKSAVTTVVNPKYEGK
Sequence of Integrin beta-1 (Homo sapiens) + Integrin alpha-4 (Homo sapiens) (P13612 whole entry, looked up): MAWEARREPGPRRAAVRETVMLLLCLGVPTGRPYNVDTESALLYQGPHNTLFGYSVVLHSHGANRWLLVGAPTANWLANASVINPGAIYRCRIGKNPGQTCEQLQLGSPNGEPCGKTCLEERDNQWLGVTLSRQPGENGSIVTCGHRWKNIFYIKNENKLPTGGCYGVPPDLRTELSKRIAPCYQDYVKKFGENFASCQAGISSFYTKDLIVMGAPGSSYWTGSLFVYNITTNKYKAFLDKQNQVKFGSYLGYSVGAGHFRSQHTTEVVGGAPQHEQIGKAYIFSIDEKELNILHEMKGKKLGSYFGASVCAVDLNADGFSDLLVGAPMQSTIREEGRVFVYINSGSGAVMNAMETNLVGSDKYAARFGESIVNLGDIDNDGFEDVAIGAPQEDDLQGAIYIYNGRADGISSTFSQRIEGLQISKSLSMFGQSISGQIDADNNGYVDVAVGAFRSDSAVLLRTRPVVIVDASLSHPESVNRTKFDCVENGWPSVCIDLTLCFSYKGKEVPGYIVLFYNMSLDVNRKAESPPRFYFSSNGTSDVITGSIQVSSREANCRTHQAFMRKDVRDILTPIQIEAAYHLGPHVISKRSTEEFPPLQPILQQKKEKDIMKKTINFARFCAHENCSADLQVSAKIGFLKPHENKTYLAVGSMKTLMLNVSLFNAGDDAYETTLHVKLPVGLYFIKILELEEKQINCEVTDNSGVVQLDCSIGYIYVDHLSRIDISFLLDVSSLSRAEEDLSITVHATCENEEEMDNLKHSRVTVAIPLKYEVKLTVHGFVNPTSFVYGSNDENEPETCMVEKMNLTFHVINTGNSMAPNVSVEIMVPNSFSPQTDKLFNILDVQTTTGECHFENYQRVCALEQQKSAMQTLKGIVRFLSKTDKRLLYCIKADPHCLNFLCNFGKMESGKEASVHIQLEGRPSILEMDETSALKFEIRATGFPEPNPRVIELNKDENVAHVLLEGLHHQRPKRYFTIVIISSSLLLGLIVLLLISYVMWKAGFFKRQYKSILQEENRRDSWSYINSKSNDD
Sequence of Beta-2 adrenergic receptor (Homo sapiens) (P07550 whole entry, looked up): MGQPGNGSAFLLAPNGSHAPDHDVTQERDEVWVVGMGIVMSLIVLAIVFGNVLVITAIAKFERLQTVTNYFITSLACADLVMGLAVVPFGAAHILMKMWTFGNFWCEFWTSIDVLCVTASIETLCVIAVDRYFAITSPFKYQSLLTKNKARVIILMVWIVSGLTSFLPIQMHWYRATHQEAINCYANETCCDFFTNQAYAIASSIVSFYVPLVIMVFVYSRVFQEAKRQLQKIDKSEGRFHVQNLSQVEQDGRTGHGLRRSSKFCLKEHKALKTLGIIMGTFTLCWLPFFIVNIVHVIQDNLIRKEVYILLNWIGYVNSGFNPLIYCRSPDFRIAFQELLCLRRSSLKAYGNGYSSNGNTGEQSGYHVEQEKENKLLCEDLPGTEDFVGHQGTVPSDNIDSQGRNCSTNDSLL
Sequence of AP-2 complex subunit beta (Homo sapiens) (P63010 whole entry, looked up, the tested form may be a part, one chain of several): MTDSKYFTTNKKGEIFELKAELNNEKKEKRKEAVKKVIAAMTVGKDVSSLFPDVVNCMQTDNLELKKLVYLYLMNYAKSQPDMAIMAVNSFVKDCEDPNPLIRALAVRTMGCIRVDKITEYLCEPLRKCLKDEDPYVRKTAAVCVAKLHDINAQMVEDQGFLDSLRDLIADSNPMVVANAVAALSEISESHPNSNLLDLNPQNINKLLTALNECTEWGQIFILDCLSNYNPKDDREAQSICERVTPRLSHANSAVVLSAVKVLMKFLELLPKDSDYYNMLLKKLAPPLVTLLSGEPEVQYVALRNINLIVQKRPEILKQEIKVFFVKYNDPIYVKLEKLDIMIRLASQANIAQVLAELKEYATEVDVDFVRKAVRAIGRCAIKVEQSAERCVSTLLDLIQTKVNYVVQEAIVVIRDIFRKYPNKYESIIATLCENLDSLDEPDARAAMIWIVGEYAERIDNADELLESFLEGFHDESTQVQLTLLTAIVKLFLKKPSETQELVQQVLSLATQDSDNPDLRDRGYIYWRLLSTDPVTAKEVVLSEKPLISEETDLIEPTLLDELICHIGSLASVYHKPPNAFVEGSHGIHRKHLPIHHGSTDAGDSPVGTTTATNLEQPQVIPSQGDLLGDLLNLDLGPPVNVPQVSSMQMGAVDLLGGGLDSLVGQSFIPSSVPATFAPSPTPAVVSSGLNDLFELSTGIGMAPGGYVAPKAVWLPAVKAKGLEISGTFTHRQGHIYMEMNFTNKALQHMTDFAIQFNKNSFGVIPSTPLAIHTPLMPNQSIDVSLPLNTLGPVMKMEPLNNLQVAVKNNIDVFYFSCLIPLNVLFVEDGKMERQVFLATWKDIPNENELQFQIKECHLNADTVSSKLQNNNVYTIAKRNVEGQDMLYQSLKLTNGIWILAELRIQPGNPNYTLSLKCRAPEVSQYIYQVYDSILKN
Sequence of Beta-adrenergic receptor kinase 1 (Homo sapiens) (P25098 whole entry, looked up): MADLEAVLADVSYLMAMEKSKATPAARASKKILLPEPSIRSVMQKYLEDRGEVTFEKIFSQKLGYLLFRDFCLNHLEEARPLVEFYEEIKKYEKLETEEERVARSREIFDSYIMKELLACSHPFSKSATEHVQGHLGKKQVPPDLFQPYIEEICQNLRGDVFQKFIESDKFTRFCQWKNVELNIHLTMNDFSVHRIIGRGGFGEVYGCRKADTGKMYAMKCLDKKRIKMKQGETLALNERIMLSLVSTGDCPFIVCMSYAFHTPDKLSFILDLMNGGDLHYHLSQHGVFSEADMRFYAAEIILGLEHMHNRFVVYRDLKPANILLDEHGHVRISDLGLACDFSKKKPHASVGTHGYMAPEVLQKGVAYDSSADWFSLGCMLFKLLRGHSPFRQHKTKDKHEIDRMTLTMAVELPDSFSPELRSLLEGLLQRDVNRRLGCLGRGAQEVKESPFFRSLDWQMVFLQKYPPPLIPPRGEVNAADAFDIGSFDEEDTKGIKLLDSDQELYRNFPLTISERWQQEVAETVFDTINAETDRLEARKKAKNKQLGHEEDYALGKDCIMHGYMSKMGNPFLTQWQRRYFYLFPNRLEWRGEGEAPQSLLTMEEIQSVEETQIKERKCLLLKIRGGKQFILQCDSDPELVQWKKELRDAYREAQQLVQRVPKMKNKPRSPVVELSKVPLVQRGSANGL
Sequence of ATP-binding cassette sub-family B member 6 (Homo sapiens) (Q9NP58 whole entry, looked up): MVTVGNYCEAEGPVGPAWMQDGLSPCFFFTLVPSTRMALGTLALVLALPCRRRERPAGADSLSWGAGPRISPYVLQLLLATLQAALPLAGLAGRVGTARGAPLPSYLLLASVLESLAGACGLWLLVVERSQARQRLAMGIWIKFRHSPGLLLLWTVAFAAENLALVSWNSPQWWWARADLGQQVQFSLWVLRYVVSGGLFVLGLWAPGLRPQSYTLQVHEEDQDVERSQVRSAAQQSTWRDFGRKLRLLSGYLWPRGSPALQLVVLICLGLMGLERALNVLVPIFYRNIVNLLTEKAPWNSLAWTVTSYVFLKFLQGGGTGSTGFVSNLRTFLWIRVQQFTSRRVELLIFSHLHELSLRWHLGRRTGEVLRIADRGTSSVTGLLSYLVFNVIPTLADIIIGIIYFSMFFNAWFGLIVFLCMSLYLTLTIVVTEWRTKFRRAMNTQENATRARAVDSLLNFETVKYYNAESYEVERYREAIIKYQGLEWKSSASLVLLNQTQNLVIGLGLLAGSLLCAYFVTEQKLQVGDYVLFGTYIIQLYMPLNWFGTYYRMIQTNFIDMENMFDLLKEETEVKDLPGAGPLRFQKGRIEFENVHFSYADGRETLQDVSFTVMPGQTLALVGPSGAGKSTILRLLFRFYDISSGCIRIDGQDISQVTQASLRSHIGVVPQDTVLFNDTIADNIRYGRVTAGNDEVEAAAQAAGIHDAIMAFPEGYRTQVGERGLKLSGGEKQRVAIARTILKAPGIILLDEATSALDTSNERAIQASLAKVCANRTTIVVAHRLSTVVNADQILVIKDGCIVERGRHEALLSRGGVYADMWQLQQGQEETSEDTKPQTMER

In the case of `CC(=O)[C@@H]1[C@@H](C(=O)c2ccc(C)cc2)[C@]2(C(=O)Nc3ccccc32)[C@H]2C=Cc3cc(F)ccc3N12`, in assay [1], the percent of DMSO control GFP is 97.4% (inactive). The GFP response vs DMSO in [2] was 102% (inactive); in assay [4], 117% (inactive). Besides, the percent response of DMSO control in [3] was 90.1% (inactive). In [5], the GFP response, % of DMSO was 100% (inactive). This molecule also yielded a double positive events in [6] of 61.3%. In [6], the vesicle binding response is 161% (inactive). For the same molecule, the inhibition in assay [7] is -119% (inactive); in assay [11], 4.08% (inactive); in assay [15] it was 2% (inactive). Moreover, in assay [8], the superoxide response (% of plate) is 112% (inactive). The aptamer binding inhibition in [9] is 4% (inactive). In addition, the response in assay [10] is 40.7% (inactive); in assay [12], -5.02% (inactive). The binding (% of control) in [13] was 98.9% (inactive). In assay [14], the efflux inhibition (fraction of control) is -0.03 (inactive). Also, the differentiation response in [16] is 8.8% (inactive).

With `c1ccc(CC2=NCCN2)cc1`, the percent of DMSO control GFP in assay [1] is 104% (inactive). Also, the GFP response vs DMSO in assay [2] was 107% (inactive); in [4], 103% (inactive). In addition, the percent response of DMSO control in [3] is 100% (inactive). The GFP response, % of DMSO in assay [5] is 102% (inactive). In assay [6], this molecule displayed a double positive events of 61.8%. For the same molecule, in assay [6], the vesicle binding response is 181% (inactive). Besides, the values for the inhibition in assay [7], in [11] and in [15] were 0% (inactive), -16.6% (inactive) and -5% (inactive), respectively. Besides, in assay [8], the superoxide response (% of plate) is 101% (inactive). The aptamer binding inhibition in assay [9] is -2% (inactive). The response in [10] is -7.37% (inactive); in assay [12], 1.43% (inactive). Further, the binding (% of control) in assay [13] was 98% (inactive). Also, the efflux inhibition (fraction of control) in [14] is -0.07 (inactive). Also, the differentiation response in assay [16] was 14.9% (inactive).

Turning to `CC(C)COCC(CN(Cc1ccccc1)c1ccccc1)N1CCCC1` (stereo not given), the percent of DMSO control GFP in assay [1] was 93.5% (inactive). Moreover, the results for the GFP response vs DMSO in assay [2] and in [4] were 121% (inactive) and 74.3% (inactive), respectively. Further, the percent response of DMSO control in assay [3] is 104% (inactive). In addition, the GFP response, % of DMSO in assay [5] was 91.9% (inactive). This molecule also gave a double positive events in [6] of 61.3%. The vesicle binding response in [6] was 119% (inactive). For the same molecule, the inhibition in assay [7] is 1.61% (inactive); in assay [11], -11.8% (inactive); in assay [15], 8% (inactive). For the same molecule, the superoxide response (% of plate) in [8] was 116% (inactive). Also, in assay [9], the aptamer binding inhibition is -2% (inactive). For the same molecule, the response in assay [10] is 8.3% (inactive); in [12] it was 0.91% (inactive). The binding (% of control) in [13] is 113% (inactive). Further, the efflux inhibition (fraction of control) in assay [14] is 0.16 (inactive). For the same molecule, in [16], the differentiation response was -0.82% (inactive).

As for `O=c1c(-c2ccccc2)c(O)c2cccc3c2n1CCC3`, the percent of DMSO control GFP in [1] is 99.7% (inactive). In addition, the figures for the GFP response vs DMSO in assay [2] and in assay [4] were 104% (inactive) and 132% (inactive), respectively. Further, the percent response of DMSO control in assay [3] is 95.7% (inactive). The GFP response, % of DMSO in [5] is 103% (inactive). The double positive events in assay [6] worked out at 61.2%. In [6], the vesicle binding response was 186% (inactive). Besides, the inhibition in assay [7] was 1.44% (inactive); in [11] it was -7.94% (inactive); in assay [15], 1% (inactive). Moreover, the superoxide response (% of plate) in assay [8] was 108% (inactive). For the same molecule, the aptamer binding inhibition in [9] was -3% (inactive). Also, the response in [10] is -27.7% (inactive); in assay [12] it was 0.3% (inactive). The binding (% of control) in assay [13] was 101% (inactive). Further, the efflux inhibition (fraction of control) in assay [14] was -0.09 (inactive). Moreover, the differentiation response in assay [16] was -12.9% (inactive).

For `CCSC(SCC)[C@H](O)[C@@H](O)[C@H](O)[C@H](O)CO`, the percent of DMSO control GFP in assay [1] is 95.5% (inactive). In addition, the GFP response vs DMSO in [2] is 113% (inactive); in assay [4] it was 74.8% (inactive). Also, in [3], the percent response of DMSO control is 107% (inactive). Further, the GFP response, % of DMSO in assay [5] is 93.8% (inactive). In assay [6], this molecule yielded a double positive events of 58%. Moreover, in assay [6], the vesicle binding response was 218% (inactive). Moreover, the inhibition in assay [7] is 6.46% (inactive); in assay [11], 4.05% (inactive); in [15], 6% (inactive). In addition, the superoxide response (% of plate) in [8] was 114% (inactive). For the same molecule, the aptamer binding inhibition in assay [9] was 7% (inactive). Besides, the response is -7.81% (inactive) in assay [10] and -1.88% (inactive) in assay [12]. Also, the binding (% of control) in [13] was 104% (inactive). For the same molecule, the efflux inhibition (fraction of control) in assay [14] is 0.3 (inactive). Moreover, the differentiation response in [16] is -2.46% (inactive).
